# From PubChem BioAssay (EPA / NIEHS)
# Activity calls are given as the source filed them. How the source made its calls: active means hit-call score of the fitted dose curve at least 0.9, where 1 is the maximum; inactive means score below 0.9.
# Assay: APR_HepG2_MicrotubuleCSK_24hr: Apredica 24-hour HepG2 Assay for Microtubule CSK Stabilty (AID 2282909)
# Settings: HepG2 microtubule cytoskeleton imaging, actives raise or lower the signal
# Experimental: APR_HepG2_24hr is a cell-based, multiplexed-readout assay that uses HepG2, a human liver cell line, with measurements taken at 24 hours after chemical dosing in a 384-well plate.APR_HepG2_MicrotubuleCSK_24hr is one of 10 assay component(s) measured or calculated from the APR_HepG2_24hr assay. It is designed to make measurements of protein conformation, a form of conformation reporter, as detected with fluorescence intensity signals by HCS Fluorescent Imaging technology.Data from the assay component APR_HepG2_MicrotubuleCSK_24hr was analyzed into 1 assay endpoint. This assay endpoint, APR_HepG2_MicrotubuleCSK_24hr, was analyzed with bidirectional fitting relative to DMSO as the negative control and baseline of activity. Using a type of conformation reporter, measures of protein for gain or loss-of-signal activity can be used to understand the signaling at the cellular-level. Furthermore, this assay endpoint can be referred to as a primary readout, because this assay has produced multiple assay endpoints where this one serves a signaling function. To generalize the intended target to other relatable targets, this assay endpoint is annotated to the cell morphology intended target family, where the subfamily is cell conformation.
# Cells were treated with dimethyl sulfoxide (DMSO) as a solvent control at a final concentration of 0.5% v/v or with compounds in DMSO with a resulting final DMSO concentration of 0.5% v/v. Compound treatment was done at concentrations of 0.39, 0.78, 1.56, 3.12, 6.24, 12.5, 25, 50, 100, and 200 uM in duplicate on each plate. Cells were treated with compounds for 1, 24, or 72 hr. Carbonyl […] m-chloro-phenylhydrazone (CCCP) and taxol were used as positive controls for mitochondrial function and cytoskeletal stability, respectively; DMSO served as the negative control for this experiment. Cells were fixed by the direct addition of 50 uL formaldehyde in Hank's Balanced Salt Solution (HBSS) to a final concentration of 3.7%. After incubation in the fixation medium for 30 min at room temperature (293-298 K), cells were rinsed twice with HBSS and treated with cell permeabilization buffer (16 uL of 0.5% Triton X-100) for 10 min at room temperature (293-298 K) before labeling. For mitochondrial membrane potential and mitochondrial measurements, pre-fixed cells were incubated with 50 uL of MitoTracker Red CMXRos (Invitrogen) at a concentration of 250 nM for 30 min before fixation. In the remaining cases, post-fixed cells were labeled by incubation with a multiplexed mixture of primary antibodies in HBSS for 60 min at room temperature (293-298 K) to detect immunoreactivity of c-Jun (1:500), phospho-histone H3 (1:100), phospho-histone H2A.x (1:200), p53 (1:400), alpha-tubulin (1:200) and Hoechst 33342 (2 ug/mL). Cells were labeled for multiplexed imaging on two separate plates: a) Hoechst 33342, MitoTracker Red, phospho-histone H3, and alpha-tubulin, and b) Hoechst 33342, phospho-histone H2A.x, and c-Jun. A final rinse with HBSS (50 uL) was performed before analysis. The primary and secondary antibodies for the proteins were phospho-histone H3 (rabbit anti-phospho-histone H3 and FITC-donkey anti-rabbit IgG), phospho-histone H2A.x (mouse anti-phospho-histone H2A.x and FITC-donkey anti-mouse IgG), c-Jun (rabbit anti-phospho-c-Jun and Cy3-donkey anti-rabbit IgG), p53 (sheep anti-p53 and Cy5-donkey anti-sheep IgG), alpha-tubulin (mouse anti-alpha-tubulin and Cy5-donkey anti-mouse IgG). These antibodies are available as the CellCiphr HepG2 assay kit (Millipore).Digital images of each well were captured using a Cellomics ArrayScan VTI (Thermo Scientific Cellomics) (0.8 NA objective, 0.63x optical coupler, and XF-93 filter set) at 20x magnification. The images were acquired using the autofocus feature of the ArrayScan instrument, which entails the following steps. First, the camera focuses on channel 1 (Hoechst 33342), where nuclei are identified. Second, a Z offset of 1 um is used for capturing mitochondria (MitoTracker Red). […]
Structure (SMILES),outcome,AC50
CSc1nnc(C(C)(C)C)c(=O)n1N,inactive,–
CN(C)C(=O)Nc1cccc(C(F)(F)F)c1,inactive,–
C#CC(C)(C)NC(=O)c1cc(Cl)cc(Cl)c1,inactive,–
N#CSCSC#N,inactive,–
CCc1cccc(CC)c1N(COC)C(=O)CCl,–,55.7 µM (active)
CCC(CC)Nc1c([N+](=O)[O-])cc(C)c(C)c1[N+](=O)[O-],inactive,–
CON=C(C(=O)OC)c1ccccc1CON=C(C)c1cccc(C(F)(F)F)c1,inactive,–
C[N+]1(C)CCCCC1,inactive,–
CNC(=O)Oc1cccc2c1OC(C)(C)O2,inactive,–
CC1(C(=O)Nc2ccc(O)c(Cl)c2Cl)CCCCC1,–,94 µM (active)
CC(Oc1cccc(Cl)c1)C(=O)O (stereo not given),inactive,–
CCCSP(=O)(OCC)Oc1ccc(Br)cc1Cl (stereo not given),–,113 µM (active)
CNC(=O)ON=C(C)SC,inactive,–
CCOP(=S)(OCC)Oc1cc(C)nc(C(C)C)n1,inactive,–
CCCSP(=O)(OCC)SCCC,inactive,–
CC[C@H](C)[C@H]1O[C@]2(C=C[C@@H]1C)C[C@@H]1C[C@@H](C/C=C(\C)[C@@H](O[C@H]3C[C@H](OC)[C@@H](O[C@H]4C[C@H](OC)[C@@H](NC)[C@H](C)O4)[C@H](C)O3)[C@@H](C)/C=C/C=C3\CO[C@@H]4[C@H](O)C(C)=C[C@@H](C(=O)O1)[C@]34O)O2,–,12.6 µM (active)
Cc1cc(C2CC2)nc(Nc2ccccc2)n1,–,98.6 µM (active)
CCC(=NOC/C=C/Cl)C1=C(O)CC(C2CCOCC2)CC1=O (stereo not given),inactive,–
CCOP(=O)(SC(C)CC)N1CCSC1=O (stereo not given),inactive,–
CCCCN(CC)c1c([N+](=O)[O-])cc(C(F)(F)F)cc1[N+](=O)[O-],inactive,–

Structure (SMILES),outcome,AC50
COc1ccc(C(=CC(=O)N2CCOCC2)c2ccc(Cl)cc2)cc1OC,inactive,–
CCOC(=O)CC(SP(=O)(OC)OC)C(=O)OCC (stereo not given),inactive,–
CSc1nc(NC(C)C)nc(NC(C)C)n1,inactive,–
CN(C)[C@@H]1C(=O)C(C(N)=O)=C(O)[C@@]2(O)C(=O)C3=C(O)c4c(O)cccc4[C@@](C)(O)[C@H]3[C@H](O)[C@@H]12,inactive,–
O=c1ccc(=O)[nH][nH]1,inactive,–
CCNc1nc(Cl)nc(NC(C)(C)C#N)n1,inactive,–
CCCCOC(=O)[C@@H](C)Oc1ccc(Oc2ccc(C#N)cc2F)cc1,inactive,–
CC(=NC#N)N(C)Cc1ccc(Cl)nc1,inactive,–
CN1COCN(Cc2cnc(Cl)s2)C1=N[N+](=O)[O-],inactive,–
CCOP(=S)(OCC)OC(Cl)C(Cl)(Cl)Cl (stereo not given),inactive,–
CN(C)NC(=O)CCC(=O)O,inactive,–
CCOP(=S)(Oc1cnc(C(C)(C)C)nc1)OC(C)C (stereo not given),inactive,–
CCOP(=S)(OCC)Oc1ccc([N+](=O)[O-])cc1,inactive,–
Nc1c(Cl)cc([N+](=O)[O-])cc1Cl,inactive,–
CCC(=O)Nc1ccc(Cl)c(Cl)c1,inactive,–
CCOC(=O)COc1cc(-c2nn(C)c(OC(F)F)c2Cl)c(F)cc1Cl,inactive,–
CSC1=N[C@@](C)(c2ccccc2)C(=O)N1Nc1ccccc1,–,43.3 µM (active)
CC(C)=CC1C(C(=O)OCN2C(=O)C3=C(CCCC3)C2=O)C1(C)C (stereo not given),–,105 µM (active)
CC(C)[C@H](C(=O)O[C@H](C#N)c1cccc(Oc2ccccc2)c1)c1ccc(Cl)cc1,inactive,–
COc1cc(OC)nc(Sc2cccc(Cl)c2C(=O)O)n1,inactive,–
